The source of these data is PubChem BioAssay (NCI).

This is part of a sample that, as a whole, favours compounds with a hit. Of some 79,000 tested, about 15% had one in any assay. Unmarked numbers belong to inactive results. Activity calls are given as the source filed them. Rule as the data show it: active = growth inhibition above about 70%; inactive = the rest.

A short description of test [1]: NCI Yeast Anticancer Drug Screen. Data for the rad50 strain (AID 155).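 Also: 0% = growth of vehicle-only cultures of the same strain.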 To be noted: S. cerevisiae rad50 strain growth inhibition, active compounds read high. The essentials:
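Vehicle-treated cultures provide the reference for the growth inhibition reported for compound-exposed, repair-deficient yeast.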

Test [2] can be described thus: NCI Yeast Anticancer Drug Screen. Data for the mec2-1 strain (AID 157). To be noted: S. cerevisiae mec2-1 strain, active compounds read high. Put shortly:
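Strain: mec2-1 (DNA repair/cell cycle alteration). Compound exposure, then growth measured; inhibition expressed relative to vehicle.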

Test [3] is described as follows: NCI Yeast Anticancer Drug Screen. Data for the sgs1 mgt1 strain (AID 161).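 Also: 0% = growth of cultures given vehicle only.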 To be noted: S. cerevisiae sgs1 mgt1 strain, active compounds read high. Put shortly: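 Read-out: growth inhibition vs vehicle controls. Cells: mutant yeast strain deficient in DNA damage repair.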
The nature of test [4]: NCI Yeast Anticancer Drug Screen. Data for the cln2 rad14 strain (AID 165).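 Also: 0% = growth equal to vehicle treated cultures.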 To be noted: S. cerevisiae cln2 rad14 strain, active compounds read high. Put shortly:
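Compounds are applied to the cln2 rad14 yeast strain, and growth is then compared with that of vehicle-treated cultures to give inhibition.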

Test [5] in a line: NCI Yeast Anticancer Drug Screen. Data for the bub3 strain (AID 167). To be noted: S. cerevisiae bub3 mutant strain, active compounds read high. Put shortly: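 Mutant yeast screening strain plus compound; vehicle-treated cultures serve as the 0% inhibition reference.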
Test [6] can be described thus: NCI Yeast Anticancer Drug Screen. Data for the mlh1 rad18 strain (AID 175). To be noted: S. cerevisiae mlh1 rad18 strain growth inhibition, active compounds read high. Put shortly: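 Read-out is yeast growth inhibition, calculated against vehicle-only controls. The compound was applied to a strain engineered with DNA damage repair alterations.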
The mark [7] stands for this setting: at 5.0 µM (retest, dose inferred, filed as 0.5).
Where [8] appears, read: at 50.0 µM (retest, dose inferred, filed as 5.0).

In the case of `O=C(/C=C\C(=O)Nc1cccc(N(Cc2ccccc2)Cc2ccccc2)c1)Nc1cccc(N(Cc2ccccc2)Cc2ccccc2)c1`, the growth inhibition in test [1] (setting [7]) was -5%; in test [1] (setting [8]), 2%; in test [1] (at 50.0 µM) it was 61.5%; in test [2] (setting [7]), -10%; in test [2] (setting [8]) it was -1%; in test [2] (at 50.0 µM) it was 87.2% (active). Besides, the growth inhibition in test [3] (setting [7]) is 0%; in test [3] (setting [8]) it was 5%; in test [3] (at 50.0 µM) it was 85.5% (active); in test [4] (setting [7]) it was 4%; in test [4] (setting [8]) it was 13%; in test [4] (at 50.0 µM) it was 67%. For the same molecule, the growth inhibition in test [5] (setting [7]) was -2%; in test [5] (setting [8]) it was 3%; in test [5] (at 50.0 µM), 46.2%; in test [6] (setting [7]) it was -3%; in test [6] (setting [8]), 3%; in test [6] (at 50.0 µM), 82% (active).

In the case of `COC(=O)c1nc(N)nc(C(=O)OC)c1C(=O)c1ccccc1`, the growth inhibition in test [1] (setting [7]) was 0%; in test [1] (setting [8]), 21%; in test [1] (at 50.0 µM), -32.9%; in test [2] (setting [7]), 22%; in test [2] (setting [8]), -5%; in test [2] (at 50.0 µM), -13.3%. Moreover, the growth inhibition was 30% in test [3] (setting [7]); 20% in test [3] (setting [8]); -29.4% in test [3] (at 50.0 µM); -13% in test [4] (setting [7]); 1% in test [4] (setting [8]); 42.7% in test [4] (at 50.0 µM). Further, the growth inhibition in test [5] (setting [7]) is -3%; in test [5] (setting [8]), 0%; in test [5] (at 50.0 µM), -24.6%; in test [6] (setting [7]) it was -2%; in test [6] (setting [8]), -5%; in test [6] (at 50.0 µM), 0%.

In the case of `Cc1cc(Nc2ccc(O)c(CN3CCN(Cc4cc(Nc5cc(C)nc(N)n5)ccc4O)CC3)c2)nc(N)n1`, the growth inhibition in test [1] (setting [7]) is 8%; in test [1] (setting [8]), 95% (active); in test [1] (at 50.0 µM), 97.5% (active); in test [2] (setting [7]) it was 6%; in test [2] (setting [8]) it was 96% (active); in test [2] (at 50.0 µM), 96.9% (active). For the same molecule, the growth inhibition was 5% in test [3] (setting [7]); 96% (active) in test [3] (setting [8]); 97.5% (active) in test [3] (at 50.0 µM); 12% in test [4] (setting [7]); 94% (active) in test [4] (setting [8]); 89.7% (active) in test [4] (at 50.0 µM). The growth inhibition in test [5] (setting [7]) is 9%; in test [5] (setting [8]) it was 95% (active); in test [5] (at 50.0 µM) it was 95.4% (active); in test [6] (setting [7]), 7%; in test [6] (setting [8]), 97% (active); in test [6] (at 50.0 µM), 97.5% (active).

`CCOC(=O)c1[nH]n(-c2ccccc2)c(=O)c1/C=N/C(=S)N=Nc1c(O)[nH]c2ccccc12`: the growth inhibition was -9% in test [1] (setting [7]); -9% in test [1] (setting [8]); -2.3% in test [1] (at 50.0 µM); -21% in test [2] (setting [7]); -17% in test [2] (setting [8]); -23.4% in test [2] (at 50.0 µM). Further, the growth inhibition in test [3] (setting [7]) is -7%; in test [3] (setting [8]) it was -4%; in test [3] (at 50.0 µM), -22.6%; in test [4] (setting [7]), -18%; in test [4] (setting [8]), -20%; in test [4] (at 50.0 µM), 28.1%. The growth inhibition in test [5] (setting [7]) was -13%; in test [5] (setting [8]) it was 2%; in test [5] (at 50.0 µM) it was -15.8%; in test [6] (setting [7]), -1%; in test [6] (setting [8]) it was -2%; in test [6] (at 50.0 µM) it was -35.7%.

`c1ccc2c(c1)ccc1c2ccc2sc3ccccc3[n+]21`: the growth inhibition is 71% (active) in test [1] (setting [7]); 94% (active) in test [1] (setting [8]); 92.3% (active) in test [1] (at 50.0 µM); 53% in test [2] (setting [7]); 96% (active) in test [2] (setting [8]); 53.9% in test [2] (at 50.0 µM). For the same molecule, the growth inhibition in test [3] (setting [7]) is 59%; in test [3] (setting [8]) it was 93% (active); in test [3] (at 50.0 µM), 91.2% (active); in test [4] (setting [7]), 62%; in test [4] (setting [8]), 92% (active); in test [4] (at 50.0 µM), 69.8%. Besides, the growth inhibition is 54% in test [5] (setting [7]); 92% (active) in test [5] (setting [8]); 73.5% (active) in test [5] (at 50.0 µM); 75% (active) in test [6] (setting [7]); 96% (active) in test [6] (setting [8]); 91.3% (active) in test [6] (at 50.0 µM).

For the molecule `OC(C1CCCC1=N/N=C1/CCCC1C(O)(C(F)(F)Cl)C(F)(F)Cl)(C(F)(F)Cl)C(F)(F)Cl` (centres undefined), the growth inhibition is -2% in test [1] (setting [7]); 22% in test [1] (setting [8]); 86.3% (active) in test [1] (at 50.0 µM); -2% in test [2] (setting [7]); 25% in test [2] (setting [8]); 89.3% (active) in test [2] (at 50.0 µM). The growth inhibition in test [3] (setting [7]) was -4%; in test [3] (setting [8]) it was 7%; in test [3] (at 50.0 µM), 90.9% (active); in test [4] (setting [7]), 1%; in test [4] (setting [8]), 26%; in test [4] (at 50.0 µM), 88.8% (active). Further, the growth inhibition in test [5] (setting [7]) was 0%; in test [5] (setting [8]), 11%; in test [5] (at 50.0 µM), 91.8% (active); in test [6] (setting [7]), -3%; in test [6] (setting [8]), 33%; in test [6] (at 50.0 µM), 92% (active).

`C1=NN(c2ccccc2)C2c3ccccc3CCCC12` (centres undefined): the growth inhibition is 8% in test [1] (setting [7]); 98% (active) in test [1] (setting [8]); 99.2% (active) in test [1] (at 50.0 µM); 18% in test [2] (setting [7]); 99% (active) in test [2] (setting [8]); 98.7% (active) in test [2] (at 50.0 µM). Besides, the growth inhibition in test [3] (setting [7]) is 8%; in test [3] (setting [8]) it was 99% (active); in test [3] (at 50.0 µM), 99% (active); in test [4] (setting [7]), -4%; in test [4] (setting [8]), 98% (active); in test [4] (at 50.0 µM), 98.8% (active). Moreover, the growth inhibition in test [5] (setting [7]) is 5%; in test [5] (setting [8]), 99% (active); in test [5] (at 50.0 µM), 99.1% (active); in test [6] (setting [7]), -2%; in test [6] (setting [8]) it was 99% (active); in test [6] (at 50.0 µM), 98.7% (active).

Take `O=S(=O)(O)c1ccc(N=Nc2ccc3c(S(=O)(=O)O)cccc3c2O)c2ccccc12`: the growth inhibition in test [1] (setting [7]) was 10%; in test [1] (setting [8]), -5%; in test [1] (at 50.0 µM), -1.35%; in test [2] (setting [7]) it was 6%; in test [2] (setting [8]) it was -16%; in test [2] (at 50.0 µM) it was -21.6%. Besides, the growth inhibition is 0% in test [3] (setting [7]); -18% in test [3] (setting [8]); -37.2% in test [3] (at 50.0 µM); -25% in test [4] (setting [7]); -78% in test [4] (setting [8]); 35% in test [4] (at 50.0 µM). Moreover, the growth inhibition in test [5] (setting [7]) was -2%; in test [5] (setting [8]), -9%; in test [5] (at 50.0 µM) it was -16.1%; in test [6] (setting [7]), -5%; in test [6] (setting [8]), -9%; in test [6] (at 50.0 µM), 5%.
